# Whole data set: some 4,500 sequences, median “median log2 fold change of GCK-ALFA target abundance (FLAG IP / Myc IP barcode read proportion)” near 0.078, cut for the lowest 2% near -0.6. This excerpt belongs to a sample that is enriched for the lowest values.
# B1: GBRAP_125_2982 (protein)
# chain: PTEQELEDLRRFARALGLDEEEAEEAAELARAHSLRGTVYAILAALGEEEAADLVEKLTEEEVARVLRRVAAYLEAHPDATPEEVVALFRELAEEELAKR
# B2: GBRAP_139_3718 (protein)
# chain: SAAEEKIEKAKEIVEKYKDDLEKLAKELAKLISEVDGETALEIVRAAAEELKDWSWEEWEEFIELLEKELKELGFDEDDVLAIKGEFEAVMAKHLMAKEA
# B3: GBRAP_117_2578 (protein)
# chain: MEEREEVKRRLRETVREAGKRLEESKSLSPEERRKVEEEVRERIAEAVREALEVLSREEVLDIVEEELLEFDAETYFKIMSFVEEAIEEIREEEEREREE
# B4: GBRAP_11_2868 (protein)
# chain: KKEKLEELAKLVKEAIEKLEKLLKEGVDNEELRKEIKKLLKEALKLAEKYASPAVAELLKIALEDLEKAEEDPENAKEYVERALAALRVAHGDLLLEIDE
# B5: GBRAP_172_4999 (protein)
# chain: GTTLLKLNLLGLSKEEAVETAVKAVKETIEKTGNNLVVAVIADDEETVEAVEKAIKKVAKEKGVKVEVVGEAYRSEEDERRVLAAAEAEKINLEYEEEEK
# B6: GBRAP_11_2687 (protein)
# chain: KKEKLEEGAKLAEELAKLIEELLKEGVDNEKLLKELEKKLKELEKLTKEYADKASQKLTEDIKETWEEMLKDPEKAEEYAKEMLAGARVLAGDYLLEIEE
# B7: GBRAP_160_4408 (protein)
# chain: SEELEETAERILEAVEDELELLLELGEVDPEAAAGLLEGTILLEAFEDDSLTEEQEEEIEELAEELAERLERLLKEEGRMTEEIVEELLEEAEEGLEEII
# B8: GBRAP_160_4407 (protein)
# chain: SEALKETAERILEAVKDELDLLLELGKIDPKAAAGLLEGTVLLEMFEDDSLTEEQEEKLEELAERLAERLEKLLKEEGEMTEEIRKELLEEAKRGLEEII
# B9: GBRAP_160_4409 (protein)
# chain: SEELKKTAERILEAVKEELELLLELGEIDPEAAAGLLEGTILLEVFEDDSLTEEQEEKLEELAEELAEELRKRLEEEGKMTEEIKEELLKLAKEGLEKII
# B10: GBRAP_14_3807 (protein)
# chain: MEEKKKAITDNTDELKEIVTEILKDAPQEVRDAVLAAIEDFRKTVIENNLNPDEIAELGDELVKKVEEITKDLPADVRARVLAAVRVHTGEIILEVEELE
# B11: GBRAP_95_7033 (protein)
# chain: EDDKLALESAIEVAVAAAELGDDDAAARALREALELLKKAGKVELDEELLKEAIDVIERVGVKKLPREDVLELLELLLEAAETEEVKELAEKAIERVKKR
# B12: GBRAP_160_4426 (protein)
# chain: SAKLEKAKKLITEIVEETAEMMEGESAEERIVLVRVAEGEILLELEELGLLTDEIEAVIDETFAAIAAHIAAHPDISQEELRALLKAAEEKIKKQLEKEA
# B13: GBRAP_52_6047 (protein)
# chain: SEEEIRRLAREAYEAMLAGDEERARALLREIFATKDEEKLEVFLETMVELAREARPEEHDAVARLVELAEEVGREAGIPEEFLDDFEARVFAAMYEAEQR
# B14: GBRAP_11_2845 (protein)
# chain: KKEKLKEIAEQADKVIALLDELIAAGTDDEELWKKLEEQLKKLQELVEKYLDESEKELAKLAKEELEEAKADPANAEQHLNNAKAFVSTLQGLVLLEIEE
# B15: GBRAP_125_3027 (protein)
# chain: SMEETAANLAKIARALGFSEGDVAELVANALAHGIKGAMIALALALGDEELADLLERLTEEEVARVVAEAAAEIEANPDLTPEEVKALLLELARRAVAES
# B16: GBRAP_35_5514 (protein)
# chain: STDDTIAEMLESYIEDLTLAVPELDPETLHTLTLGAAEMARELIEDNKNNKEIVKRIKESLERLLEALEARGLDDPLLREAAERVREVIEYAEEVLKEIE
# B17: GBRAP_150_3890 (protein)
# chain: SLEELLTIADTALDILELDIESGGKTIDQTLKVVQALVDEAKNFSPELQKLAEEALKKVEEAKKLKEEGGDQKEIDKLLKEAKKKLEELIKLLEKKIKEK
# B18: GBRAP_83_6961 (protein)
# chain: MIVVAASERPESIRSSIEAAIDLHKNEGKEVEIELFVTRENAPAALEGLKKAIDAGVEAEITLVTREEDREAAEALAAELKAYAAAKGRNTTVTVEVLPA
# B19: GBRAP_184_5320 (protein)
# chain: KVIHKVIEVETEEEAIEKLEEVKKEAKETGEKYLVVVEIKNATEKKIEAIAEKIKEMKEEGLPIEVIVELLDEVDEELTDFAVEKMEEAGAKVVISLKDE
# Target: GABARAP, O95166
# Assay: median log2 fold change of GCK-ALFA target abundance (FLAG IP / Myc IP barcode read proportion) (log2 ratio); each designed protein is fused to an ALFA-tag nanobody in HEK293 cells to bring the named protein to FLAG-tagged glucokinase (GCK); Myc marks an untargeted standard; higher = target protein stabilised (more abundant)
# Conditions: target protein: 3xFLAG-MCP-GCK-ALFA reporter; HEK293 landing pad (RPLP)
# Outline: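 Sequencing of reverse-transcribed, amplified circular RNA barcodes from anti-FLAG and anti-Myc immunoprecipitates provided the readout for an ALFA-nanobody-fused binder library recombined into HEK293 landing-pad cells. Those cells were induced with 2 μg mL^−1 doxycycline, transfected with a plasmid expressing a FLAG-tagged target and a Myc-tagged standard, and lysed after 48 h. Target abundance is the per-binder median log2 ratio of FLAG to Myc barcode read proportions. Only barcodes at a proportion of ≥10^−7 in both replicates and binders with ≥3 barcodes per replicate were kept, with a 10^−6 pseudocount added before the two replicates were pooled.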
# Sequence of GABARAP, O95166 (O95166 whole entry, the tested form may be a part): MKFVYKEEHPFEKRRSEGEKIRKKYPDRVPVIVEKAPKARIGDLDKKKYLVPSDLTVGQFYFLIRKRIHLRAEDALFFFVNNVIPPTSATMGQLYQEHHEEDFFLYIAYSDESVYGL
row,Binder,median log2 fold change
1,B1,-0.551
2,B2,0.0839
3,B3,0.274
4,B4,0.0406
5,B5,0.15
6,B6,0.232
7,B7,-0.872
8,B8,-0.289
9,B9,-0.32
10,B10,0.206
11,B11,0.148
12,B12,-0.243
13,B13,0.204
14,B14,0.0872
15,B15,0.134
16,B16,-0.908
17,B17,0.232
18,B18,0.189
19,B19,0.193

# Source: the supplement of paper PMC12632987
